Our source for the Potency values is PubChem BioAssay (NCATS).

Activity calls are given as the source filed them. Entries that show only a call come without a potency. Calls follow the shape of the dose curve; as a rule, active = well fitted cell-killing curve with a large enough effect; inconclusive = small, poorly fitted or top-dose-only effect; inactive = flat fitted curve, though single readings scatter.
Potency is read from the fitted curve at half-maximal effect.

This test in a line: Cell Viability - LYMP1-003 - Assay at 24 hr (AID 963). The note with it: LYMP1-003 lymphoblastoid cell viability; series mostly up to 92.2 µM. The source says:
NIH Chemical Genomics Center [NCGC]
NIH Molecular Libraries Screening Centers Network [MLSCN]
National Institutes of Environmental Health Sciences [NIEHS]
National Toxicology Program [NTP]
We have developed a 1536-well cell-based assay for quantitative high throughput screening (qHTS) against a number of cell lines to determine in vitro cytotoxicity of small molecules. This particular assay uses a human lymphoblastoid cell line (LYMP1-003) purchased from Coriell Institute for Medical Research.
NCGC Assay Protocol Summary:
The CellTiter-Glo luminescent cell viability assay (Promega) is a homogeneous method to measure the number of viable cells in culture. The end point readout of this assay is based on quantitation of intracellular ATP, an indicator of metabolic activity, using the luciferase reaction. Luciferase catalyzes the oxidation of beetle Luciferin to oxyluciferin and light in the presence of ATP. The luminescent signal is proportional to amount of ATP present.
Using the CellTiter-Glo luminescent cell viability assay, the amount of cellular ATP was measured in the lymphoblastoid cell line with complete culture medium following compound treatment for 24 hours. The assay was performed in opaque white Kalypsys 1536-well plates. In the screen, tetraoctylammonium bromide was used as positive control. Library compounds were measured for their ability to cause acute toxicity in the cell line, as reflected by a decrease in intracellular ATP levels, in a concentration-dependent manner. […] AC50 values were determined from concentration-response data modeled with the standard Hill equation.
qHTS protocol for CellTiter Glo lymphoblastoid cellular assay
[Step] [Parameter] [Value] [Description]
1. Reagent; 5 uL; 2500 lymphoblastoid cells/well
2. Time; 5 hr; 37 C incubation
4. Controls; 23 nL; Tetraoctylammonium bromide 6.4pM to 92 uM
5. Time; 24 hr; 37 C incubation
6. Reagent; 5 uL; CellTiter Glo reagent
7. Time; 30 min; Room Temperature
8. Detection; Luminescence; Viewlux plate reader
Keywords: cell viability, cytotoxicity, lymphoblastoid cell line, luminescence, NTPHTS, NTPHTS_NCGC, NIEHS, DSSTox, MLSMR, MLSCN, NIH Roadmap, qHTS, NCGC
On to `O=C(O)c1cc(N=Nc2ccc([N+](=O)[O-])cc2)ccc1O`, for which the Potency result is “inactive”.
On to `Cc1ccccc1OCC1CO1` (stereo not given), for which the Potency entry was “inactive”.
Take `Cc1cc(=O)oc2cc(O)cc(O)c12`: the Potency result was “inactive”.
With `CCCCCCN`, the Potency entry is “inactive”.
Consider `CC(=O)OC1CC(C)OC(C)O1` (stereo not given), for which the Potency result was “inactive”.
The same measure for `Cc1cc(-c2ccc(N=Nc3cc(S(=O)(=O)O)c4ccccc4c3N)c(C)c2)ccc1N=Nc1cc(S(=O)(=O)O)c2ccccc2c1N`: “inactive”; for `C/C=C/C=C/C=O`: “inactive”; for `Nc1cc([N+](=O)[O-])ccc1O`: “inactive”.
Turning to `Nc1ccc(-c2ccc(N)c(O)c2)cc1O`, the Potency result was “inactive”.
With `c1ccc(SCCSc2ccccc2)cc1`, the Potency result was “inactive”.
Turning to `c1cc2c3c(c1)ccc1cccc(c13)C2`, the Potency result was “inactive”.
As for `Brc1cc(Oc2cc(Br)c(Br)c(Br)c2Br)c(Br)c(Br)c1Br`, the Potency result is “inactive”.
With `O=[N+]([O-])c1cc(Cl)c(Cl)c(Cl)c1Cl` the entry was “inactive”; with `c1ccc(CSCc2ccccc2)cc1`, “inactive”.
`Cc1c2ccccc2c(C)c2c1ccc1ccccc12`: the Potency entry is “inactive”.
Consider `O=C=Nc1ccc(Cl)c(Cl)c1`, for which the Potency result was “inactive”.
Take `CCCCNCC`: the Potency entry is “inactive”.
Consider `O=[N+]([O-])c1cccc(I)c1`, for which the Potency result was “inactive”.
For the compound `CC(=O)c1ccc(Cl)c(Cl)c1Cl`, the Potency entry was “inactive”.
Regarding `Oc1c(Cl)cc(Cl)c(Cl)c1Cl`, the Potency entry was “inactive”.
Regarding `CCNC(=S)NCC`, the Potency entry was “inactive”.
`C[Si](C)(C)Cl`: the Potency result was “inactive”.
Consider `C=CC(=O)CC`, for which the Potency entry was “inactive”.
As to `C[C@@H]1CC2(OC(O)[C@]3(C)O[C@H]23)O[C@H]2C[C@@]3(C)[C@@H]4CC[C@H]5C(C)(C)C(O[C@@H]6OC[C@@H](O)[C@H](O)[C@H]6O)CC[C@@]56C[C@@]46CC[C@]3(C)[C@@H]12` (stereo not given in full), the Potency result was “inactive”.
Consider `Nc1ccccc1O`, for which the Potency result was “inactive”.
In the case of `CCCCCCCCC1CO1` (stereo not given), the Potency entry was “inactive”.
Consider `C=Cc1cccc(C)c1`, for which the Potency result was “inactive”.
Turning to `N=C1C=CC(=C(c2ccc(N)cc2)c2ccc(N)cc2)C=C1`, the Potency is 15.8 µM (active).
As to `CCOC(=O)C1OC1c1ccccc1` (stereo not given), the Potency result is “inactive”.
With `Oc1ccc(O)c2c(O)cccc12` the entry was “inactive”.
Regarding `c1ccc(COCc2ccccc2)cc1`, the Potency result was “inactive”.
Regarding `Oc1ccc2c(c1)OCO2`, the Potency result is “inactive”.
The same measure for `Cc1ccc(O)c(N)c1`: “inactive”.
With `CCCCC(CC)COC(=O)COc1ccc(Cl)cc1Cl` (stereo not given) the entry was “inactive”.
`CC(=O)Nc1cccc(C)c1`: the Potency entry was “inactive”.
With `c1ccc(Nc2cccc3ccccc23)cc1`, the Potency result is “inactive”.
`NC(=O)c1ccc([N+](=O)[O-])cc1`: the Potency entry was “inactive”.
With `CCCCCCc1ccc(-c2ccc(C#N)cc2)cc1` the entry was “inactive”; with `CC1=C(/C=C/C(C)=C/C=C/C(C)=C/C=O)C(C)(C)CCC1`, 50.1 µM (active); with `CCCCC(CC)COCCCN` (stereo not given), “inactive”.
